Source: PubChem BioAssay (Tox21)
Records with an inconclusive call do not appear. Calls of active or inactive are those of the source. Unless noted, the call rests on the fitted dose curve; in most records, active means well fitted curve in the direction sought with a large enough effect in the repeat runs; inconclusive means weak or mixed curves; inactive means no such curve, though single readings can be large; an effect the other way counts as inactive or inconclusive.

Tests used:
[1] = target: Aryl hydrocarbon receptor (Homo sapiens) (UniProt P35869); test: qHTS assay to identify small molecule that activate the aryl hydrocarbon receptor (AhR) signaling pathway (AID 743085); further: nearly all actives have a fitted effect of over 15% in size; further: potency means the concentration at half of the fitted maximal effect;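 on activation: HG2L7.5c1 human HepG2 liver cells with stably integrated DRE-driven firefly reporter; series mostly up to about 70 µM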
Sequence of Aryl hydrocarbon receptor (Homo sapiens) (P35869 whole entry, looked up): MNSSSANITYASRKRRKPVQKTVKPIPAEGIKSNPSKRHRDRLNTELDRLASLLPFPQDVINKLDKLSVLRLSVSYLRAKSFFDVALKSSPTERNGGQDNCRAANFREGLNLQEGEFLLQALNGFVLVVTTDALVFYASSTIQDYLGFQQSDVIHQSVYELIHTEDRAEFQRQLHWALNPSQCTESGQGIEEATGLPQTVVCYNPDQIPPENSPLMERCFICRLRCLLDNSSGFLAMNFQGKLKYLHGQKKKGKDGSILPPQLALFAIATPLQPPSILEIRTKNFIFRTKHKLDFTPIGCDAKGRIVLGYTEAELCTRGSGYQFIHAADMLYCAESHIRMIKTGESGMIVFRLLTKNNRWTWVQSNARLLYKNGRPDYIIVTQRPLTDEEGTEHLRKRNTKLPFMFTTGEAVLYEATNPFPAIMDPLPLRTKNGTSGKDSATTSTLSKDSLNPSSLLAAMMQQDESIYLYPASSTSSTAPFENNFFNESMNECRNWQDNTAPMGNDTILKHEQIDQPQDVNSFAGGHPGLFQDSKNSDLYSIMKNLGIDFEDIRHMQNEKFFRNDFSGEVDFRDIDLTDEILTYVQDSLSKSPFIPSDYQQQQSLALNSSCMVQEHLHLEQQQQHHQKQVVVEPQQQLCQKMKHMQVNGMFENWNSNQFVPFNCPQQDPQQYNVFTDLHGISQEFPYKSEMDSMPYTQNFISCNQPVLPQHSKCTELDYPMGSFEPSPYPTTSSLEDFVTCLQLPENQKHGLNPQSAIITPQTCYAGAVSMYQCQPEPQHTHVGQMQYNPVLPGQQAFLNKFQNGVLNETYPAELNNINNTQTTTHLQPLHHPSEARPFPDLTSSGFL
How it was run: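 A multiplexed format paired cell viability (CellTiter-Fluor fluorescence) with AhR-dependent luciferase output (ONE-Glo luminescence) in the same wells of HepG2 DRE-luc cells after 24 h compound exposure at 37C.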

[2] = qHTS assay to identify small molecule that activate the aryl hydrocarbon receptor (AhR) signaling pathway - cell viability counter screen (AID 743086);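 further: HepG2 liver cells carrying the AhR DRE luciferase reporter; series mostly up to about 70 µM; nearly all actives have a fitted effect of over 45% in size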
How it was run: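 HepG2-AhR-luc (HG2L7.5c1) cells, 4000/well, treated 24 h at 37 C with compound; viability measured as CellTiter-Fluor fluorescence after 30 min in the same wells as the luciferase read.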

[3] = target: Peroxisome proliferator-activated receptor gamma (Homo sapiens) (UniProt P37231); test: qHTS assay to identify small molecule agonists of the peroxisome proliferator-activated receptor gamma (PPARg) signaling pathway (AID 743094; active means well fitted activation curve with a large enough effect in the signal ratio in the repeat runs, not every such curve was filed as active; the % refers to the signal ratio)
Sequence of Peroxisome proliferator-activated receptor gamma (Homo sapiens) (P37231 whole entry, looked up): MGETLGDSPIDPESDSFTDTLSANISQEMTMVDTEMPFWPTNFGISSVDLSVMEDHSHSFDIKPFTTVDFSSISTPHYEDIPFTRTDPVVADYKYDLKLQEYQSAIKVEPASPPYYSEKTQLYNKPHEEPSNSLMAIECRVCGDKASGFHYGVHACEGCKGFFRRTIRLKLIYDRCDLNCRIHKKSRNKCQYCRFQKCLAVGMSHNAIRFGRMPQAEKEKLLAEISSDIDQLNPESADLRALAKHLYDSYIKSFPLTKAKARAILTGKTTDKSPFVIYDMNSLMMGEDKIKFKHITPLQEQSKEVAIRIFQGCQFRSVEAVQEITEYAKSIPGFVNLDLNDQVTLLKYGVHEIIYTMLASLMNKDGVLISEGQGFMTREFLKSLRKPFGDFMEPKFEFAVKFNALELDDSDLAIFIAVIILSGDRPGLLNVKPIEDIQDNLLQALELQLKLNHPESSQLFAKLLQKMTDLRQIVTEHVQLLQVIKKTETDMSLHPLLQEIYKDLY
How it was run: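 Quantitative HTS agonist mode: stable HEK293H line with UAS-beta-lactamase reporter under PPARg control, 17 h compound exposure at 37C, fluorescence after 1 h FRET substrate loading at room temperature.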

[4] = target: Peroxisome proliferator-activated receptor gamma (Homo sapiens) (UniProt P37231); test: qHTS assay to identify small molecule antagonists of the peroxisome proliferator-activated receptor gamma (PPARg) signaling pathway (AID 743191; calls by dose curve; further: series mostly up to about 63 µM; nearly all actives have a fitted effect of over 30% in size)
How it was run: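 GeneBLAzer PPARg UAS-bla HEK293H cells, 5 h post-plating, exposed to compounds 17 h at 37C. LiveBLAzer B/G FRET substrate added for 1 h at room temperature; beta-lactamase reporter read by fluorescence intensity.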

[5] = qHTS assay to identify small molecule antagonists of the peroxisome proliferator-activated receptor gamma (PPARg) signaling pathway - cell viability counter screen (AID 743194); further: nearly all actives have a fitted effect of over 55% in size
How it was run: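 Cytotoxicity counter screen in PPARg-bla HEK293H cells, same wells as reporter assay. Compounds plus 50 nM rosiglitazone (final) for 17 h at 37 C, then viability read by CellTiter-Glo luminescence.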

[6] = qHTS assay for small molecule agonists of the antioxidant response element (ARE) signaling pathway - cell viability counter screen (AID 743203; calls by dose curve; further: nearly all actives have a fitted effect of over 55% in size)
How it was run: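 Seeded at 2,000 cells/well, ARE-bla HepG2 cells were incubated 5 hrs before compound addition. After 16 hrs of treatment at 37C with 5% CO2, CellTiter-Glo reagent was added and luminescence read 30 min later.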

[7] = qHTS assay for small molecule activators of the heat shock response signaling pathway (AID 743210; active means well fitted activation curve with a large enough effect in the signal ratio in the repeat runs, with a control signal flat, not every such curve was filed as active; the % refers to the signal ratio;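 further: HeLa cells with beta-lactamase reporter driven by heat shock elements; series mostly up to about 63 µM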)
How it was run: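 Quantitative high-throughput format using an engineered HeLa line in which heat shock response elements drive beta-lactamase; after 5 h with compound, cells received a B/G FRET substrate and fluorescence was read.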

[8] = target: Peroxisome proliferator-activated receptor delta (Homo sapiens) (UniProt Q03181); test: qHTS assay to identify small molecule agonists of the peroxisome proliferator-activated receptor delta (PPARd) signaling pathway (AID 743212; calls by dose curve)
Sequence of Peroxisome proliferator-activated receptor delta (Homo sapiens) (Q03181 whole entry, looked up): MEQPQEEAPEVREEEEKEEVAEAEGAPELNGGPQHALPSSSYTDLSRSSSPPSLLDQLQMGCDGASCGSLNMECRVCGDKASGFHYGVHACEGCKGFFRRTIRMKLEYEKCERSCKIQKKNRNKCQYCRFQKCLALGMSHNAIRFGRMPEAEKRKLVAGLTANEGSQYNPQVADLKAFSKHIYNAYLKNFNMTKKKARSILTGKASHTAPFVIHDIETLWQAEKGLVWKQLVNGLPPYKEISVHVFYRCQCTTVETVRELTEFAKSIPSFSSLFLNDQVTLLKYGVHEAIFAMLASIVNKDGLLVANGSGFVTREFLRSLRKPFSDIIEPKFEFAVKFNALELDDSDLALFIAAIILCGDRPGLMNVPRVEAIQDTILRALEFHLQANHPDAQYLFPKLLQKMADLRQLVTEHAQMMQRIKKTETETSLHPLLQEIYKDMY
How it was run: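 Quantitative high-throughput agonist screen in a HEK293H beta-lactamase reporter line under UAS control. Compounds in DMSO, at 37 C. Fluorescence read after 2 h with FRET substrate at room temperature.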

[9] = qHTS assay to identify small molecule antagonists of the peroxisome proliferator-activated receptor delta (PPARd) signaling pathway - cell viability counter screen (AID 743213); further: nearly all actives have a fitted effect of over 50% in size
How it was run: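 Same-well viability: cells pre-incubated 5 h, dosed with compound plus 300 nM L165041, kept 17 h at 37 C, FRET substrate 2 h RT, then CellTiter-Glo 30 min RT and luminescence.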

[10] = target: Peroxisome proliferator-activated receptor delta (Homo sapiens) (UniProt Q03181); test: qHTS assay to identify small molecule antagonists of the peroxisome proliferator-activated receptor delta (PPARd) signaling pathway (AID 743215; active means well fitted inhibition curve with a large enough effect in the signal ratio in the repeat runs, not every such curve was filed as active; the % refers to the signal ratio;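 further: cells stimulated with agonist L165041 at 300 nM final during compound exposure; series mostly up to about 62 µM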)
How it was run: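 Inhibition of L165041-driven (300 nM final) PPARd signaling is scored in HEK293H UAS-bla cells. Exposure lasts 17 h at 37 C; beta-lactamase activity is then read by FRET substrate fluorescence after 2 h at room temperature.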

[11] = qHTS assay to identify small molecule agonists of the farnesoid-X-receptor (FXR) signaling pathway - cell viability counter screen (AID 743218); further: nearly all actives have a fitted effect of over 45% in size
How it was run: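 Cytotoxicity counter-screen run in parallel, same wells: FXR-UAS-bla HEK 293T cells dosed 16 h at 37 C, viability read by CellTiter-Glo luminescence after 30 min at room temperature.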

[12] = target: Bile acid receptor (Homo sapiens) (UniProt Q96RI1); test: qHTS assay to identify small molecule agonists of the farnesoid-X-receptor (FXR) signaling pathway (AID 743220; active means well fitted activation curve with a large enough effect in the signal ratio in the repeat runs, not every such curve was filed as active; the % refers to the signal ratio)
Sequence of Bile acid receptor (Homo sapiens) (Q96RI1 whole entry, looked up): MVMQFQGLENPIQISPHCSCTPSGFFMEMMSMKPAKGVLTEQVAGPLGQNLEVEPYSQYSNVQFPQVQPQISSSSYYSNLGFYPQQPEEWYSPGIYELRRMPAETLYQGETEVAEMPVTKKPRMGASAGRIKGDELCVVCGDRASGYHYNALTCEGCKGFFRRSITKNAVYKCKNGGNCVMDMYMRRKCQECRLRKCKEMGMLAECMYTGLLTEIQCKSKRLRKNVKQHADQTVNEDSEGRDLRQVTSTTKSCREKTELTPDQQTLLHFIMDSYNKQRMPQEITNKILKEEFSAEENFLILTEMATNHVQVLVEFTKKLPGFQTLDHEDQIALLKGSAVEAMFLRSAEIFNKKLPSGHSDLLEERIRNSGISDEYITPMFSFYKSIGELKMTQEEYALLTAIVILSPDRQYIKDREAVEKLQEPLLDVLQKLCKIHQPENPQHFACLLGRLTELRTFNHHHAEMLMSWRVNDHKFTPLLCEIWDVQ
How it was run: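 Beta-lactamase reporter under UAS control in GeneBLAzer FXR HEK 293T cells (5000/well) measured with LiveBLAzer FRET substrate after 2 h at room temperature. Compound exposure lasted 16 h at 37C.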

[13] = qHTS assay to identify small molecule antagonists of the farnesoid-X-receptor (FXR) signaling pathway - cell viability counter screen (AID 743221; active means well fitted cell-killing curve with a large enough effect in the repeat runs, not every such curve was filed as active; further: nearly all actives have a fitted effect of over 50% in size)
How it was run: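 Cytotoxicity is taken from ATP luminescence (CellTiter-Glo, 30 min, room temperature) in FXR-bla HEK 293T cells previously incubated 16 h at 37 C with compound and chenodeoxycholic acid at 50 uM final.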

[14] = target: Vitamin D3 receptor (Homo sapiens) (UniProt P11473); test: qHTS assay to identify small molecule agonists of the vitamin D receptor (VDR) signaling pathway (AID 743222; calls by dose curve)
Sequence of Vitamin D3 receptor (Homo sapiens) (P11473 whole entry, looked up): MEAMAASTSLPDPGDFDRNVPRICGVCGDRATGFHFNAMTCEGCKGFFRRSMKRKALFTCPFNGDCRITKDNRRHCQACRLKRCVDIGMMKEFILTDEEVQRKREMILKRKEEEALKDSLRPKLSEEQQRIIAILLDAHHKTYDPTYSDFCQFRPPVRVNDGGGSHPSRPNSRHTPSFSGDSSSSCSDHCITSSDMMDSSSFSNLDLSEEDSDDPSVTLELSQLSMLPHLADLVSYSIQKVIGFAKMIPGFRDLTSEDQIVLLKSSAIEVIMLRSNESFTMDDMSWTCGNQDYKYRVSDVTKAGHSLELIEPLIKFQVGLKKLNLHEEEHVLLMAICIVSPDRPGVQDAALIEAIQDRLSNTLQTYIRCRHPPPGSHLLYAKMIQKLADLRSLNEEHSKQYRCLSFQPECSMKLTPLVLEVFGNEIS
How it was run: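 Quantitative HTS agonist-mode screen: compounds in DMSO were pin-transferred onto VDR-bla cells and incubated 16 h at 37C, 5% CO2. Reporter activity was detected with LiveBLAzer B/G FRET substrate after 2 h at room temperature.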

[15] = target: Vitamin D3 receptor (Homo sapiens) (UniProt P11473); test: qHTS assay to identify small molecule antagonists of the vitamin D receptor (VDR) signaling pathway (AID 743223; active means well fitted inhibition curve with a large enough effect in the signal ratio in the repeat runs, not every such curve was filed as active; the % refers to the signal ratio)
How it was run: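 Quantitative HTS in VDR-bla reporter cells stimulated with 1alpha,25-dihydroxyvitamin D3, 3 nM final. Compound exposure 16 h, 37C, 5% CO2. Read-out: beta-lactamase FRET substrate fluorescence, 2 h RT.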

[16] = qHTS assay to identify small molecule agonists of the vitamin D receptor (VDR) signaling pathway - cell viability counter screen (AID 743224); further: series mostly up to about 63 µM; nearly all actives have a fitted effect of over 50% in size
How it was run: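 Viability is measured in the same wells as the VDR-bla reporter assay: after 16 h compound treatment and 2 h substrate loading, CellTiter-Glo is added and luminescence read 30 min later.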

[17] = qHTS assay for small molecule agonists of the antioxidant response element (ARE) signaling pathway (AID 743202; active means well fitted activation curve with a large enough effect in the signal ratio in the repeat runs, not every such curve was filed as active; the % refers to the signal ratio)
How it was run: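 Agonist mode reporter screen: HepG2 cells with ARE-controlled beta-lactamase are incubated with test compounds for 16 h at 37 C, and beta-lactamase activity is measured as fluorescence of cleaved B/G FRET substrate.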

[18] = qHTS assay for small molecule activators of the heat shock response signaling pathway - cell viability counter screen (AID 743209); further: nearly all actives have a fitted effect of over 50% in size
How it was run: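 First, HSE-bla HeLa cells were seeded at 1500 cells/well and kept overnight at 37 C. Next, compounds were pinned in and incubated 5 h. After the FRET substrate step, CellTiter-Glo was added and luminescence read 30 min later.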

[19] = qHTS assay to identify small molecule agonists of the peroxisome proliferator-activated receptor delta (PPARd) signaling pathway - cell viability counter screen (AID 743211); further: nearly all actives have a fitted effect of over 55% in size
How it was run: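 Tox21 library compounds, delivered in DMSO, were incubated 17 h with PPARd-bla HEK293H cells; cytotoxicity was taken from CellTiter-Glo luminescence read 30 min after reagent addition.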

[20] = target: Bile acid receptor (Homo sapiens) (UniProt Q96RI1); test: qHTS assay to identify small molecule antagonists of the farnesoid-X-receptor (FXR) signaling pathway (AID 743217; active means well fitted inhibition curve with a large enough effect in the signal ratio in the repeat runs, not every such curve was filed as active; the % refers to the signal ratio)
How it was run: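 Antagonist mode against 50 uM (final) chenodeoxycholic acid stimulation in FXR-bla HEK 293T cells, 16 h at 37 °C. Inhibition detected as reduced beta-lactamase activity via LiveBLAzer B/G FRET fluorescence after 2 h at room temperature.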

Measured: Potency

Cc1ccc(N(CC2=NCCN2)c2cccc(O)c2)cc1
not listed: [17] | [18] | [19] | [20]
inactive: all other assays above

Cc1ccc2c(c1)CCCN2
active: [1] 61.1 µM
not listed: [4] | [9] | [11] | [12] | [13] | [14] | [15] | [20]
inactive: all other assays above

CC(=O)C(=O)CC(C)C
not listed: [4] | [7] | [12] | [13] | [20]
inactive: all other assays above

CCCCCCCCCCCCCOC(=O)CCSCCC(=O)OCCCCCCCCCCCCC
not listed: [4] | [9]
inactive: all other assays above

CC1CCCO1 (stereo not given)
not listed: [4] | [12] | [16] | [17] | [20]
inactive: all other assays above

CC(C)(C)NCC(O)COc1cccc2c1C[C@H](O)[C@H](O)C2 (stereo not given in full)
not listed: [4] | [8] | [9] | [10] | [12] | [14] | [15] | [20]
inactive: all other assays above

NC(=O)CCCCC(N)=O
not listed: [12] | [17] | [19] | [20]
inactive: all other assays above

COc1cc(NS(=O)(=O)c2ccc(N)cc2)nc(C)n1
not listed: [4] | [19]
inactive: all other assays above

CC(C)C(O)C(C)(C)CO (stereo not given)
not listed: [4] | [18]
inactive: all other assays above
